Assay results reported in PubChem BioAssay.
Calls of active or inactive are those of the source.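 Rule for the calls, unless noted: active = inhibition above 20% together with a positive visual image hit; inconclusive = visual image hit but inhibition not above 20%; inactive = no visual image hit.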

Key:
[1] = inhibitors of TNFa-induced NFkB p65 translocation, primary screen, imaging, HUVEC, MLSMR starter and 10KST1 sets (AID 438); conditions: HUVEC TNFa-induced p65 nuclear translocation; cell count: measured here: nuclei count (cytotoxicity indicator), at 2.08 µM; inhibition: at 2 µM, stronger effect = higher value, 0% TNFa-plus-vehicle, 100% no-TNFa wells;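 note: compound added about 3h40 before a 20 min TNFalpha stimulation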;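 for inhibition: signal is the nuclear over cytoplasmic p65 intensity ratio per well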
[2] = inhibitors of mutant huntingtin aggregation, primary screen, imaging, exon1htt(103Q)mCFP cells, high-content imaging (AID 483;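 active = visual image review flags a hit and inhibition of aggregation exceeds 20%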;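 note: compound exposure lasted 3 days before fixation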;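 for nuclei count: percent of the per-plate median nuclei count of sample wells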); conditions: exon1htt(103Q)mCFP cell line, aggregate imaging, at 2 µM; inhibition of aggregation: stronger effect = higher value; nuclei count: measured here: cell count, toxicity
[3] = inhibitors of E-selectin induction by TNFa, primary screen, imaging, HUVEC, immunofluorescence, MLSMR starter and 10KST1 sets (AID 487;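 active = visually confirmed hit in the image check and inhibition above 20%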;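 for inhibition: signal is fraction of cell area covered by stained E-selectin grains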;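 for nuclei count: 100% = median nuclei count of all wells on the same plate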); conditions: HUVEC TNFalpha-induced E-selectin immunofluorescence imaging, at 2 µM; inhibition: stronger effect = higher value; nuclei count: measured here: cell number, toxicity
[4] = molecular target: Voltage-gated potassium channel subunit beta-2 (Rattus norvegicus) (UniProt P62483); assay: KvBeta enzyme negative modulators, primary screen, biochemical, NADPH fluorescence (AID 622;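 active = fluorescence slope higher than the sample average by over 3 SD, cut at about -0.22 in these data, passing the limit was not always enough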;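 note: slope of raw intensity against log time taken from 70 to 1610 s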); conditions: recombinant KvBeta, 4-cyanobenzaldehyde reduction, at 10 µM, stronger effect = higher value
[5] = molecular target: Voltage-gated potassium channel subunit beta-2 (Rattus norvegicus) (UniProt P62483); assay: KvBeta positive modulators, primary screen, biochemical, NADPH fluorescence (AID 623;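 active = NADPH fluorescence slope more negative than the mean of all samples by about 3 SD, 99.7% confidence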;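 note: fluorescence intensity change per second fitted from 20 to 320 s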); conditions: Recombinant KvBeta, NADPH fluorescence decrease slope, 10 min; at 10 µM; stronger effect = lower value
[6] = molecular target: Alpha-2C adrenergic receptor (Homo sapiens) (UniProt P18825); assay: modulators of alpha2C/GIRK thallium flux, primary screen, cell-based, HEK293 alpha2C/GIRK1/2 (AID 624;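 active = fluorescence slope after compound addition differing from the mean of all screened samples at 99.7% confidence, in either direction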;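 note: slope of fluorescence ratio to pre-addition baseline per second over 15 to 24 s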); conditions: thallium flux BTC fluorescence, at 10 µM, actives lie on both sides
[7] = inhibitors of Sendai virus-induced IRF3 signaling, primary screen, TLR/RLR signaling modifier project, cell-based, Sendai virus stimulus, luciferase, 10K MLSCN set (AID 602276;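 active = inhibition at or above 50% at 10 µM; inactive = inhibition below 50%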;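 note: firefly luciferase from ISG56 promoter only with Renilla not read in this screen; 0% = Sendai virus plus DMSO and 100% = medium plus DMSO without virus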); conditions: HEK293 RL24 IRF3 luciferase reporter, at 10 µM, stronger effect = higher value
[8] = inhibitors of poly I:C-induced TLR3 signaling, primary screen, cell-based, poly I:C stimulus, luciferase, 10K MLSCN set (AID 602277;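 active = inhibition of the reporter signal at or above 50%; inactive = inhibition below 50%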); conditions: HEK293-TLR3 RL24 IRF3 luciferase reporter, at 10 µM, stronger effect = higher value

Alpha-2C adrenergic receptor (Homo sapiens), sequence (P18825 whole entry, looked up): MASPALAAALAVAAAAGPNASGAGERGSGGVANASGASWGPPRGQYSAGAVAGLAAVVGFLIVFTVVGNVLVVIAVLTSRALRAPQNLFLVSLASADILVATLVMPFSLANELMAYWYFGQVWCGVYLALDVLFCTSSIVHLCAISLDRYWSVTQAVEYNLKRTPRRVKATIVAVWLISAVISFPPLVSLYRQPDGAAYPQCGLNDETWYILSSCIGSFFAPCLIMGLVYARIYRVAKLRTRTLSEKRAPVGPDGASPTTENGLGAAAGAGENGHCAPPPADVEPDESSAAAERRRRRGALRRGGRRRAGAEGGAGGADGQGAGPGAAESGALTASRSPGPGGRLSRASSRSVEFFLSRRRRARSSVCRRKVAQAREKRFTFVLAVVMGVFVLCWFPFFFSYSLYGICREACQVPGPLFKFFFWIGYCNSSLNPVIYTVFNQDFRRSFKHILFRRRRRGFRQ
Voltage-gated potassium channel subunit beta-2 (Rattus norvegicus), sequence (P62483 whole entry, looked up): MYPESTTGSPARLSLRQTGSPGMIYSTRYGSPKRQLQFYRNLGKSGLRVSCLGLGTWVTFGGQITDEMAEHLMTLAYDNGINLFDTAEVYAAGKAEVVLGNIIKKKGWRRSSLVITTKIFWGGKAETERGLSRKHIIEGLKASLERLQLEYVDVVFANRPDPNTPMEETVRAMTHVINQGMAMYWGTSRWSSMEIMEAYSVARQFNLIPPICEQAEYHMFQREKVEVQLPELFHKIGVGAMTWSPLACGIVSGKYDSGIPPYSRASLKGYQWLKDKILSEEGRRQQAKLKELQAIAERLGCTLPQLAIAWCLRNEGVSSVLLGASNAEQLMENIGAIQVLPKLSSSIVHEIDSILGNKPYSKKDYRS

Row | Structure (SMILES) | cell count [1] | inhibition [1] | inhibition of aggregation [2] | nuclei count [2] | inhibition [3] | nuclei count [3] | fluorescence slope [4] | NADPH fluorescence slope [5] | slope [6] | inhibition [7] | inhibition [8]
1 | CCC1(NC(C)=O)CC2CC1CC2NC(C)=O (stereo not drawn) | 340 | -1.4% (inactive) | -4.3% (inactive) | 100% | -37.4% (inactive) | 103% | -0.614 (inactive) | -1.3e-05 (inactive) | 0.00321 (inactive) | 1.63% (inactive) | 3.3% (inactive)
2 | C=CCSC1=C(C#N)C(c2ccccc2OCC)CC(=O)N1 (stereo not drawn) | 328 | -4.1% (inactive) | 12.8% (inactive) | 99% | 12.5% (inactive) | 105% | -0.306 (inactive) | 1.7e-05 (inactive) | 0.00314 (inactive) | 6.62% (inactive) | 24.6% (inactive)
3 | Cc1ccc(-n2ncc3c(N4CCCC(C)C4)ncnc32)c(C)c1 (stereo not drawn) | 558 | 8% (inactive) | 10.5% (inactive) | 85.8% | 3.1% (inactive) | 93.2% | -0.527 (inactive) | -3.3e-05 (inactive) | 0.00664 (inactive) | -57.7% (inactive) | -125% (inactive)
4 | Cc1ccnc(SCCn2c(N3CCN(Cc4ccccc4)CC3)nc3c2c(=O)[nH]c(=O)n3C)n1 | 665 | -22.3% (inactive) | 0.8% (inactive) | 120% | -36.7% (inactive) | 96.2% | -0.542 (inactive) | -3.1e-05 (inactive) | 0.00641 (inactive) | -0.348% (inactive) | 0.626% (inactive)
5 | CCOC(=O)C1CCN(C(=O)CCCCn2c(=O)[nH]c3ccccc3c2=O)CC1 | 517 | -8.6% (inactive) | -27.5% (inactive) | 100% | -54.8% (inactive) | 126% | -0.563 (inactive) | 3.1e-05 (inactive) | 0.00611 (inactive) | 0.817% (inactive) | -29.5% (inactive)
6 | COCCn1c(=N)c(C(=O)NCCc2ccccc2)cc2c(=O)n3cccc(C)c3nc21 | 388 | 4.3% (inactive) | -22.7% (inactive) | 102% | -75.7% (inactive) | 117% | -0.0609 (inactive) | 4.2e-06 (inactive) | 0.00428 (inactive) | 9.73% (inactive) | 35.4% (inactive)
7 | CCCCCc1c(C)nc(N2CCc3ccccc32)[nH]c1=O | 398 | -2.2% (inactive) | -1.3% (inactive) | 112% | -5.8% (inactive) | 89.4% | -0.609 (inactive) | 1.7e-05 (inactive) | 0.00814 (inactive) | 13.9% (inactive) | -33.8% (inactive)
8 | Cc1cccc(NC(=O)COc2ccc(Br)cc2)n1 | 457 | -12.1% (inactive) | -8.7% (inactive) | 110% | 26.7% (inactive) | 124% | -0.437 (inactive) | 6.5e-05 (inactive) | 0.00667 (inactive) | 2.6% (inactive) | -9.96% (inactive)
9 | c1coc(Cn2nnnc2CN2CCN(C3CCCC3)CC2)c1 | 530 | -15.6% (inactive) | -2.8% (inactive) | 96.9% | -1.8% (inactive) | 107% | -0.408 (inactive) | 2.2e-05 (inactive) | 0.00537 (inactive) | -7.52% (inactive) | 12.8% (inactive)
10 | O=C(c1ccccc1)c1ccncc1 | 391 | 7% (inactive) | -9.4% (inactive) | 103% | -5.9% (inactive) | 119% | -0.399 (inactive) | -2.9e-05 (inactive) | 0.0031 (inactive) | 19% (inactive) | 27.8% (inactive)
11 | Cc1oc(-c2ccc(Cl)cc2)cc1-c1nn2c(-c3ccoc3C)nnc2s1 | 644 | -3.9% (inactive) | -0.4% (inactive) | 94.6% | -24.2% (inactive) | 105% | -0.497 (inactive) | -3.8e-05 (inactive) | 0.00371 (inactive) | 19.8% (inactive) | 23% (inactive)
12 | CC(=O)c1ccc(NC(=O)C2CCN(S(=O)(=O)c3cccc4cccnc34)CC2)cc1 | 591 | 8.3% (inactive) | -7.6% (inactive) | 102% | -11.2% (inactive) | 115% | -0.559 (inactive) | -1.3e-05 (inactive) | 0.0063 (inactive) | 14.2% (inactive) | 32.1% (inactive)
13 | CCOC(=O)Cn1c(=O)c(-c2ccccc2N)nc2ccccc21 | 620 | -1.8% (inactive) | 2.1% (inactive) | 124% | -50.2% (inactive) | 116% | -0.542 (inactive) | -3.7e-05 (inactive) | 0.00661 (inactive) | 12.3% (inactive) | 33.1% (inactive)
14 | O=C1CC(N2CCN(C3CCc4ccccc4C3)CC2)C(=O)N1c1ccccc1 (stereo not drawn) | 288 | 4% (inactive) | 0.8% (inactive) | 88.6% | 6.6% (inactive) | 121% | -0.378 (inactive) | -9.9e-05 (inactive) | 0.00552 (inactive) | 17.3% (inactive) | 28.1% (inactive)
15 | Cc1ccc2[nH]c3c(c2c1)CCc1cn[nH]c1-3 | 410 | 5.1% (inactive) | -4.7% (inactive) | 71.7% | 27.4% (inactive) | 105% | -0.481 (inactive) | -1.8e-05 (inactive) | 0.00393 (inactive) | -22.4% (inactive) | -73.4% (inactive)
16 | CCN(CC)C(=O)Cn1c(=O)n(Cc2ccccc2Cl)c2c1c(=O)n(C)c(=O)n2C | 678 | -6.4% (inactive) | 21.9% (inactive) | 94.3% | 49% (inactive) | 85.7% | -0.45 (inactive) | 3.6e-05 (inactive) | 0.00765 (inactive) | 2.5% (inactive) | 10.3% (inactive)
17 | COc1ccc(C2=NOC(C(=O)Nc3cc(Br)ccc3O)C2)cc1OC (stereo not drawn) | 672 | -12.2% (inactive) | -2.8% (inactive) | 102% | -73.1% (inactive) | 106% | -0.459 (inactive) | -3.2e-05 (inactive) | 0.00665 (inactive) | 9.82% (inactive) | 34.8% (inactive)
18 | CCSc1nnc(NC(=O)C2CCCN(S(=O)(=O)c3cnc[nH]3)C2)s1 (stereo not drawn) | 577 | -0.5% (inactive) | 10% (inactive) | 101% | -101% (inactive) | 125% | -0.537 (inactive) | -2.1e-05 (inactive) | 0.00708 (inactive) | 9.63% (inactive) | 21.5% (inactive)
19 | Cc1ccc2cc(C(c3nnnn3CC3CCCO3)N3CCCC4(CCCCC4)C3)c(=O)[nH]c2c1 (stereo not drawn) | 715 | 0.8% (inactive) | 23.8% (inactive) | 106% | -34% (inactive) | 112% | -0.618 (inactive) | -3.7e-05 (inactive) | 0.00614 (inactive) | 10.5% (inactive) | 16.9% (inactive)
20 | O=C(Nc1ccc(N2CCOCC2)c(Cl)c1)c1ccc(Br)o1 | 708 | 8.2% (inactive) | 4.4% (inactive) | 103% | -109% (inactive) | 104% | -0.497 (inactive) | -0.000111 (inactive) | 0.00715 (inactive) | -54.1% (inactive) | -162% (inactive)
21 | c1ccc2c(c1)c1c3n2CCNC3CCC1 (stereo not drawn) | 663 | -11.5% (inactive) | -9.5% (inactive) | 103% | -119% (inactive) | 102% | -0.364 (inactive) | -2e-05 (inactive) | 0.00436 (inactive) | 15.3% (inactive) | 14% (inactive)
22 | CCOc1ccccc1C(=O)N1CCN(c2cccc(Cl)c2)CC1 | 460 | 24.4% (active) | -20.9% (inactive) | 4% | -294% (inactive) | 104% | -0.614 (inactive) | -5.4e-05 (inactive) | 0.00344 (inactive) | 9.54% (inactive) | 87.8% (active)
23 | CCn1c(CSc2nc(C)cc(C)n2)nnc1SCC(=O)Nc1ccccc1 | 579 | 1.9% (inactive) | -15.5% (inactive) | 101% | -38.7% (inactive) | 142% | -0.436 (inactive) | -3.8e-05 (inactive) | 0.00615 (inactive) | -15.1% (inactive) | -10.7% (inactive)
24 | CCOC(=O)N1CCN(c2c(N3CCN(c4ccccc4OC)CC3)c(=O)c2=O)CC1 | 651 | -2.3% (inactive) | 18.3% (inactive) | 109% | -66.1% (inactive) | 129% | -0.532 (inactive) | -2.1e-05 (inactive) | 0.0077 (inactive) | 3.99% (inactive) | 15% (inactive)
25 | CCOc1ccc(C(=O)OCc2nnc(-c3cccs3)o2)cc1OC | 737 | 7.1% (inactive) | 4.7% (inactive) | 101% | -51.1% (inactive) | 137% | -0.603 (inactive) | 1.9e-06 (inactive) | 0.00555 (inactive) | 12.1% (inactive) | 27.5% (inactive)
26 | CCc1cc(C(=O)OC)c(NC(=O)CCC(=O)O)s1 | 719 | -5.2% (inactive) | 3.9% (inactive) | 117% | -24% (inactive) | 106% | -0.392 (inactive) | 3.6e-05 (inactive) | 0.0103 (inactive) | -0.441% (inactive) | 97.6% (active)
27 | O=C(O)C1CC=CCC1C(=O)Nc1cc(Cl)ccc1Cl (stereo not drawn) | 389 | 4.2% (inactive) | -1.2% (inactive) | 98.5% | 5.3% (inactive) | 102% | -0.505 (inactive) | -2.3e-05 (inactive) | 0.00676 (inactive) | -11.2% (inactive) | 1.01% (inactive)
28 | CC1CCc2c(sc(N)c2C(N)=O)C1 (stereo not drawn) | 722 | -4.4% (inactive) | 6.1% (inactive) | 88.3% | 16.5% (inactive) | 98.4% | -0.371 (inactive) | -1.7e-06 (inactive) | 0.00501 (inactive) | 5.07% (inactive) | 6.01% (inactive)
